Compounds with a hit are over-represented: about 1.4% of the library has one in this group of screens.
AmpC no deterg – qHTS Inhibitors of AmpC Beta-Lactamase (assay without detergent) | AmpC nitrocefin hydrolysis, absorbance 480 nm, 0.0001% Triton | Potency, µM (series often up to 57.1 µM), actives largely listed as inhibitors | hit rate 0.52% among 330,000; also: nearly all actives have a fitted effect of over 20% in size
Target sequence (P00811 whole entry, looked up): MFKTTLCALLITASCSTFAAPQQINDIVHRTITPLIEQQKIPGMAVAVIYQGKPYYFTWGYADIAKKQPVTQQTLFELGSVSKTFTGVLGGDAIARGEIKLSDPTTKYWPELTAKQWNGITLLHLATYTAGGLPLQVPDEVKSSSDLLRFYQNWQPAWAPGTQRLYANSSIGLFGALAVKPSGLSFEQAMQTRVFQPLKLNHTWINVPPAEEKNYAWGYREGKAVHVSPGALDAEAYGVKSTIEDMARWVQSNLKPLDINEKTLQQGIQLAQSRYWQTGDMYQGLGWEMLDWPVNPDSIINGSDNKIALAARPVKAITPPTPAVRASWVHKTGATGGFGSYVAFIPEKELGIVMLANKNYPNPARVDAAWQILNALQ
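AmpC (5.3 nM in the dispensed reagent) in 20 mM phosphate pH 7.0 with 0.01% (detergent screen) or 0.0001% Triton X-100 was preincubated with compounds for 15 min at room temperature. Nitrocefin was then added from an 800 uM solution, and hydrolysis was followed at 480 nm.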
VACV Venus inh – qHTS for Stage-Specific Inhibitors of Vaccinia Orthopoxvirus: Venus Reporter Primary qHTS | Vaccinia virus Venus reporter expression, fluorescence | Potency, µM (highest dose often 36.5 µM), usual class: inhibitors | hit rate 0.46% among 330,000 | AID 720580, 2013; calls by dose curve; tested in A549 cells; also: nearly all actives have a fitted effect of over 30% in size
AMA1-RON2 inh – qHTS for Inhibitors of AMA1-RON; Towards Development of Antimalarial Drug Lead: Primary Screen | Plasmodium falciparum AMA1 (3D7) - RON2 peptide interaction | AlphaScreen AMA1-biotinylated RON2 peptide binding | Potency, µM (top dose mostly 58.2 µM), most hits filed as inhibitors | hit rate 0.2% among 360,000; also: nearly all actives have a fitted effect of over 45% in size
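AMA1 (3D7) with his tag at 25 nM final met compounds first, then biotinylated RON2 peptide at 25 nM; detection used donor plus acceptor beads, 10 µg/mL apiece, read by AlphaScreen after 30 min at room temperature.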
AmpC detergent – qHTS Inhibitors of AmpC Beta-Lactamase (assay with detergent); P00811; AmpC hydrolysis of nitrocefin, absorbance 480 nm, 0.01% Triton; Potency, µM (highest dose often 114 µM), actives largely listed as inhibitors; hit rate 0.041% among 370,000; also: nearly all actives have a fitted effect of over 25% in size
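20 mM phosphate pH 7.0 + 0.01% (detergent screen) or 0.0001% Triton X-100; 5.3 nM AmpC reagent; cpd preinc 15 min RT; nitrocefin (800 uM stock) to start; A480 q20 s × 4 min; Activity was normalised to no-enzyme and no-compound control wells.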
SARS PLpro yeast – qHTS of Yeast-based Assay for SARS-CoV PLP; S. cerevisiae expressing SARS-CoV PLpro, growth rescue; Potency, µM (top dose mostly 32.9 µM), usual class: activators; hit rate 0.19% among 330,000; AID 485353, 2010; calls by dose curve; also: nearly all actives have a fitted effect of over 55% in size
VACV mCherry inh – qHTS for Stage-Specific Inhibitors of Vaccinia Orthopoxvirus: mCherry Reporter Primary qHTS. Vaccinia virus mCherry reporter infection, fluorescence. Potency, µM (doses to about 36.5 µM), actives largely listed as inhibitors. hit rate 0.63% among 310,000. AID 720579, 2013; calls by dose curve; tested in A549 cells; also: nearly all actives have a fitted effect of over 35% in size
Hits are given with their value; – = inactive; ? = inconclusive; · = not tested or not shown; [ ] = dose if it differs, or a comment. Unless noted, calls follow the shape of the dose curve; as a rule, active = well fitted curve in the direction sought with a large enough effect; inconclusive = small, poorly fitted or top-dose-only effect, or another doubt; inactive = no such curve, though single readings can be large; an effect the other way counts as inactive or inconclusive.

SMILES	AmpC no deterg	VACV Venus inh	AMA1-RON2 inh	AmpC detergent	SARS PLpro yeast	VACV mCherry inh
CCC1(C2CCN(C(=O)c3cc(C)cc(C)c3)CC2)NC(=O)N(CCc2scnc2C)C1=O (stereo not drawn)	·	–	·	·	·	–
CCCCCOc1ccc(C(=O)C(c2ccccc2)N2CCOCC2)cc1 (stereo not drawn)	–	–	–	–	–	–
O=C(CCS(=O)(=O)c1ccccc1)Nc1nc(-c2ccccn2)cs1	·	?	–	·	·	10µM
CC(=O)c1ccc(-c2ccc3c4c(ccc3c2)OC(CNC(=O)[C@@H]2CCCN2C(C)=O)C4)s1 (stereo partly drawn)	·	–	·	·	·	–
COc1ccc(Oc2nc(SC)nc3ccccc23)cc1	0.16µM	–	–	–	–	·
COc1cc(NC(=O)c2cccc(C)c2)ccc1NC(=O)c1cc2ccccc2o1	–	8.9µM	–	–	–	?
O=C1NC2C(=CC(O)C(O)C2O)c2cc3c(c(O)c21)OCO3 (stereo not drawn)	·	0.1µM	–	·	·	8.9µM
CC1CCCCC1NC(=O)Cn1ncc2ccccc21 (stereo not drawn)	3.2µM	–	–	?	–	–
Cc1ccc(S(=O)(=O)N(C)C)cc1NC(=O)c1cncc(Br)c1	–	8.9µM	–	–	–	6.3µM
Cc1nn2c(N3CCN(C(=O)c4ccco4)CC3)cc(C(C)(C)C)nc2c1-c1ccccc1	–	10µM	–	–	–	·
Cc1cc(C)n2nc(S(=O)(=O)NC3CCCCC3)nc2n1	2.5µM	·	–	–	–	·
COc1ccc2cc3c(N)nn(C(=O)C4CCC(C(C)(C)C)CC4)c3nc2c1 (stereo not drawn)	–	14µM	–	?	–	?
CC(C)C(CCNC1CCN(C)CC1)c1ccc(Cl)cc1 (stereo not drawn)	–	·	–	–	–	·
COc1cc(C)c(NC(c2ccccc2)c2ccccc2)cc1OC	–	–	35µM	–	–	–
COc1cc(OC)c2ccc(=O)oc2c1C(CCN1CCN(c2ccccc2)CC1)c1ccc(N(C)C)cc1 (stereo not drawn)	–	–	25µM	–	–	–
CNC(=S)NNC(=O)COc1ccc(C)c(C)c1	–	–	–	?	13µM	–
Cc1ccc(NS(=O)(=O)c2ccc3c(c2)NC(=O)CCS3)cc1F	–	–	–	–	–	?
CCCCNc1ccc(/C=C2\C=Cc3ccccc32)cc1	·	–	·	·	·	–
CCc1cc(=O)oc2cc(C)c(CN3CCCCC3)c(O)c12	–	–	–	?	–	–
CCc1ccc2[nH]c(=O)c(CN(Cc3cccs3)Cc3nnnn3Cc3ccccc3)cc2c1	·	–	·	·	·	–
C=C1C(O)[C@@H]2O[C@]3(CC[C@H](/C=C/C(C)[C@@H]4CC(C)=CC5(O[C@H](C[C@@](C)(O)C(=O)O)CCC5O)O4)O3)CC[C@H]2O[C@@H]1C(O)CC(C)[C@H]1OC2(CCCCO2)CCC1C (stereo partly drawn)	–	0.32µM	–	·	–	–
O=C(Nc1ccccc1)Nc1sccc1-c1nc2ccccc2s1	14µM	–	–	–	–	–
COc1cccc(CN2CCC3(CC2)c2ccccc2[C@@H](NC(=O)c2ccccc2)[C@@H]3O)c1O	·	–	·	·	·	–
O=C(COC(=O)c1cc([N+](=O)[O-])ccc1N1CCOCC1)Nc1ccc(Cl)cc1	–	–	–	–	–	–
c1ccc(C2(NC3=NCCO3)CCCCC2)cc1	·	4µM	–	·	·	?
SMILES	AmpC no deterg	VACV Venus inh	AMA1-RON2 inh	AmpC detergent	SARS PLpro yeast	VACV mCherry inh
CCn1c(=O)cc(SCC(=O)Nc2ccc(C)cn2)c2ccccc21	–	10µM	–	–	–	?
CCOc1cc(/C=C2\SC(=N)N(c3nccs3)C2=O)ccc1OCCN1CCOCC1	–	?	–	?	–	11µM
Cc1ccc2c(c1)c(C)cc[n+]2Cc1ccccc1	–	–	–	–	–	?
O=c1[nH]c2c(s1)C(c1cccnc1)C1C3CCC(C3)C1S2 (stereo not drawn)	–	·	–	–	–	·
CC[C@]12c3[nH]c4cc(-c5ccco5)ccc4c3CCN1C(=O)[C@@H](CC(=O)NCC13CC4CC(CC(C4)C1)C3)C[C@@H]2C(=O)N1CCN(C(=O)c2ccco2)CC1	–	?	–	·	–	7.1µM
C[n+]1ccc(/C=C/c2ccc([N+](C)(C)C)cc2)c2ccccc21	·	–	·	·	·	–
CC1(C)C=Cc2c(c3c(c4c(=O)c(-c5ccc(O)cc5)coc24)OC(C)(C)CC3)O1	–	–	–	?	–	–
O=C(Nc1ccccc1Cl)N1CCN(c2ccc3nnc(-c4ccccc4)n3n2)CC1	–	?	–	–	–	?
COc1ccc(Cn2c(CCC(=O)NCc3ccc(Cl)cc3)nc3cccnc32)cc1	·	–	·	–	·	–
Cc1ccccc1NC(=O)Nc1cccs1	–	–	–	–	–	–
Cc1cc(C)c(S(=O)(=O)c2ccccc2C)c(SCC(C)C)n1	0.25µM	?	–	–	–	·
Cc1ccc2c(c1)CC1(CN2C)C(=O)OC2(CCCCC2)OC1=O	–	?	–	–	–	–
Cc1cc(N)ccc1N1CCCC1	–	–	16µM	–	–	–
Cc1cc(C)c2cc(CN(CCO)C(=O)NC3CCCCC3)c(=O)[nH]c2c1	–	–[7.34 µM]	–	–	–	–[7.34 µM]
Cc1ccc(OCC(=O)Nc2cccc(O)c2)cc1C	–	–	–	–	?	–
O=S(=O)(c1ccccc1Cl)N1CCCC1c1nc(-c2ccc(Cl)cc2)no1 (stereo not drawn)	0.316µM	·	–	–	–	·
CCC1CN(CCC(=O)NC2CCOC(C)(C)C2)Cc2cc(OC)ccc2O1 (stereo not drawn)	·	–	·	·	·	–
Cc1cc(C)nc(-c2cccc3c2OC(CNC(=O)c2ccc(Cn4nc(C)cc4C)cc2)C3)n1 (stereo not drawn)	·	–	·	·	·	–
C/C(=N\Nc1nc(-c2ccc(C)cc2C)cs1)c1cc2ccccc2oc1=O	20µM	–	–	?	–	–
COc1cccc(CNc2ncnc3sc(C(=O)N4CC5CCC4C5)c(C)c23)c1OC (stereo not drawn)	·	–	·	·	·	–
Cc1cc(C)c(S(=O)(=O)ON2C(=O)c3ccccc3C2=O)cc1C	–	–	–	50µM	–	–
C[C@H]1C=CC(=O)O[C@H]1c1ccccc1	·	3.2µM	–	·	·	?
CC(=O)Nc1cccc(Oc2ncnc3scc(-c4ccc(C)cc4)c23)c1	–	·	–	?	–	·
O=C(NC1CC1)[C@@H]1C[C@@H](Sc2nc3ccccc3[nH]2)CN1CC1CCCCC1	·	–	·	·	·	–
CCCn1c(SCc2nc(N)nc(N3CCCCC3)n2)nc2c1c(=O)n(C)c(=O)n2C	–	–	–	–	–	–

Screening data: PubChem, National Center for Advancing Translational Sciences (NCATS)
